Experimental data as given in PubChem BioAssay AID1578 (Sanford-Burnham Center for Chemical Genomics, 2009).
The whole screen tested about 290,000 compounds, of which about 3,000 (1%) were called active. The sample holds actives, similar compounds and a random draw of the others, so the mix is not that of the screen. Rule as the data show it: active = inhibition mostly above about 36% (no sharp cut-off); inactive = mostly below about 34%.

Assay: NOD1 signaling inhibitors, primary screen, cell-based, luminescence, uHTS (AID 1578);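 also: HEK-293T reporter cells stimulated with the NOD1 agonist gamma-tri-DAP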
Conditions: NOD1-driven NF-kB luciferase reporter cells, at 4 µM, stronger effect = higher value

inhibition, active:
CC1(C)CCSC(/C=C/c2ccccc2)=N1 73.3%
COc1ccc(CCNC(=O)c2ccccc2NC(=O)C2=C(C)OCCS2)c(OC)c1 51.1%
CCCC(O)(CCC)C(=O)NN(C(=O)CCl)c1cccc(C)c1 75%
Cc1ccccc1OCC(=O)Nc1cccc(C(=O)O)c1 92%
Cc1ccc(N2CN=c3s/c(=C\c4cccnc4)c(=O)n3C2)cc1 84.1%
CC1(O)CC(c2ccc(Cl)cc2)=NN1C(=O)c1ccc([N+](=O)[O-])cc1 (centres undefined) 92.3%
CCCC(=O)NC(c1cccs1)c1cc(Cl)c2cccnc2c1O (centres undefined) 55.3%
Cc1nn(C)c(Cl)c1NC(=O)OCc1ccc(Cl)cc1Cl 68.3%
O=C(N/N=C/c1ccc(-c2cccc(C(F)(F)F)c2)o1)c1ccccc1O 86.8%
N#CCSc1n[nH]c2nc3c(c(=O)n12)C1(CCCCC1)Cc1ccccc1-3 48%
CCOC(=O)CC1C(=O)NCCN1c1nc2c(C)cccn2c(=O)c1/C=C1\SC(=S)N(C(C)CC)C1=O (centres undefined) 35.4%
CNC(=S)N(CCc1c(C)[nH]c2ccc(Cl)cc12)Cc1cccnc1 46.2%
Cc1c(Cc2ccccc2)c(=O)n2c([nH]c3ccccc32)c1C#N 90.3%
Cc1cccc2nc(CSc3nc4[nH]ncc4c(=O)n3-c3cccc(Cl)c3)cc(=O)n12 75.3%

inhibition, inactive:
CC(NC(=S)Nc1ccc(OC(F)F)c(Cl)c1)C(C)(C)C (centres undefined) -14.8%
Cc1nc2cc(NS(=O)(=O)c3cccc4cccnc34)ccc2s1 -11.7%
Fc1cccc2sc(Nc3nnc(-c4ccccc4)o3)nc12 52.7%
O=C(CN1CCCc2ccccc21)NC(=O)NCc1ccccc1 -4.3%
CC(C)N(C(=O)COC(=O)c1ccccc1C(=O)c1ccc(Cl)c([N+](=O)[O-])c1)C(C)C -13.9%
N#C/C(=C(/O)CCl)c1nc(-c2ccccc2)cs1 -4.2%
CCCCC[n+]1cccc2c3ccccc3ccc21 33.7%
Cc1ccc(/C=C2/Sc3ccccc3N(CC(=O)NCC3CCCO3)C2=O)cc1 (centres undefined) -4.1%
COc1cccc(CNC(C)(C)CO)c1OCc1ccc(Cl)cc1 -33%
O=C(CCc1ccccc1)NC(NC(=S)Nc1ccc(Cl)cc1)C(Cl)(Cl)Cl (centres undefined) 19.9%
Oc1c(C=NCc2ccc(F)cc2)[nH]c2ccc(Br)c(Cl)c12 -16.1%
CCOC(=O)/C=C/C(=O)Nc1ccc(Oc2ccccc2)cc1 6.8%
CC(CC(=O)O)CC(=O)Nc1cc([N+](=O)[O-])ccc1O (centres undefined) -14.6%
N#Cc1ccc(N2CCCC2C(=O)O)c([N+](=O)[O-])c1 (centres undefined) 6.2%
COc1ccc(NC(=O)c2cc(S(=O)(=O)N3CCOCC3)cn2C)c(OC)c1 -19%
CCCCOc1ccc(-c2ncc(C(=O)O)c(C)n2)cc1 -62%
Cc1cc(Cl)ccc1NC(=S)NC1CCCC1 24%
CCc1cc(-c2[nH]ncc2-c2ccc(OC)cc2)c(O)cc1O 12.6%
COc1ccc(-c2c3c(cc(C)[n+]2[O-])oc2ccc(OC)cc23)cc1 -20%
CC(=O)c1ccccc1N(C(=O)c1ccco1)C(C(=O)NC1CCCC1)c1ccc(C)cc1 (centres undefined) -11.2%
CC(CC(=O)c1cccs1)CC(=O)c1cccs1 -14.5%
O=C(CNS(=O)(=O)c1ccccc1)NCC(=O)OCc1ccc(Cl)cc1 -12.2%
COCCNC(=S)N(CCc1c(C)[nH]c2ccccc12)Cc1ccco1 -30.2%
Cc1ccccc1NC(=O)COC(=O)C1(C)CC1(Cl)Cl (centres undefined) -11.4%
COc1ccc(CNC(=O)Cc2cn(C)c3ccccc23)c(OC)c1 -7.1%
COc1ccc(C(=O)OC(COc2ccccc2)Cn2ccnc2)cc1 (centres undefined) 2.7%
O=C(Nc1nc2ccccc2[nH]1)c1ccccc1O 1.5%
Cn1cnc([N+](=O)[O-])c1S(=O)(=O)c1ccc(Cl)cc1 -30.1%
CCO[C@@H]1OC(C(=O)N2CCOCC2)=C[C@H](C)[C@H]1CCCO -28.1%
CCCC1S/C(=N/N=C/c2ccc(C)cc2)N(Cc2ccc(OC)cc2)C1=O (centres undefined) 39.2%
CSc1nc(C)cc(OCCNS(=O)(=O)c2cc(C)ccc2C)n1 -15%
CCCc1[nH][nH]c(=O)c1C(c1ccc(Cl)cc1)C(C#N)C#N (centres undefined) 3.7%
CCN1CCN(CCOCCOc2ccccc2-c2ccccc2)CC1 -24.4%
CC(C)(C)NC(=O)C1CCN(S(=O)(=O)c2cccc(C(F)(F)F)c2)CC1 -13.7%
COc1ccc(C(C(=O)NC2CCCC2)N(C(=O)c2ccoc2C)c2ccc(C)cc2)cc1 (centres undefined) -10.4%
COC(=O)c1ccc(Sc2nnnn2-c2ccccc2)c([N+](=O)[O-])c1 48.6%
O=C1c2cccc3cccc(c23)C(=O)N1Cc1ccccc1 -16.9%
O=C(O)c1ccc(S(=O)(=O)c2ccc3c(c2)C(=O)N(c2ccc(Br)cc2)C3=O)cc1 -8.2%
Cc1sc(NC(=O)c2ccccc2)c(C(=O)c2ccccc2)c1C 14.5%
CN(Cc1ccccc1F)c1ncnc2sccc12 -28.7%
O=C(C1=C(c2ccccc2)C(=O)c2ccccc2C1=O)c1ccccc1 1.2%
Oc1c(Cl)cc(Cl)c2c1NCCC2 -5.4%
CC(=O)c1c(C)[nH]c(C(=O)OCC(=O)Nc2ccc([N+](=O)[O-])cc2Cl)c1C -9%
CC(C)(C)c1ccc(C(=O)N2CCN(c3nc4ccccc4o3)CC2)cc1 28.1%
Cc1ccc(-c2nc(CSCC(=O)NC3CCN(Cc4ccccc4)CC3)c(C)o2)cc1 16%
CC(=O)NCc1cc(-c2ccc(Cl)cc2)no1 -35.1%
COc1ccc2c(c1)c1ccc3c(c1n2C)C(=O)C=CC3=O 0.4%
CCCCOc1cccc(C(=O)NC(=S)Nc2cccc(NC(=O)c3ccccc3Cl)c2)c1 -15.9%
Cc1ccc(C(=O)NCCCN2CCOCC2)c(C)c1 -33.2%
CCCO/N=C1/C(=O)N(c2ccccc2)c2ccccc21 6.1%
CCC(=O)c1ccc(SC(=O)N(C)C)cc1O -4.8%
COc1cc(Br)c(/C=C/c2ccc3cccc(O)c3n2)cc1OC 11.8%
CCOc1ccc(NC(=O)CC(NCc2ccccn2)C(=O)O)cc1 (centres undefined) -2.9%
CC(=O)Nc1ccc(S(=O)(=O)N2CCC(C(=O)NCCC(=O)Nc3ccccc3)CC2)cc1 -17.6%
Fc1ccccc1C1c2[nH]c3ccccc3c2CCN1CCCn1cccn1 (centres undefined) 43.5%
Cc1csc(NC(=O)c2cc3c(s2)CCC3)n1 5.9%
Cc1ccc(C2C3C(=O)N(c4ccc(C)cc4)C(=O)C3N3CCCN23)cc1 (centres undefined) -7.6%
CCOc1ccc(NC(=O)CCNC(=O)Cn2ccc3ccccc3c2=O)cc1 -20.7%
CCC(CC)c1nnc(NC(=O)c2ccc3c(c2)OCO3)s1 -53.7%
CCOC(=O)c1nnn(CC(=O)NC(=O)Nc2ccccc2)c1C(=O)OCC -7.4%
Cc1csc2c(NC3CCN(Cc4ccccc4)CC3)ncnc12 5%
CCOc1ccc(CCNC(=O)CCC(=O)N2CCOc3ccccc32)cc1OCC -4.6%
CC(C)[C@@H](N)C(=O)N/N=C/c1ccc2ncccc2c1 -2%
Cc1ccc(S(=O)(=O)N(C)c2ccc(OC(=O)c3ccc(=O)[nH]c3)cc2)cc1 5.9%
COc1ccc2cc(C(=O)/C=C/c3cc(OC)c(O)c(OC)c3)ccc2c1 62.6%
COc1ccc(CNC(=O)C2(CC(=O)NC(C)(C)C)CCCC2)cc1 4.9%
O=C(NCc1ccc2c(c1)OCO2)c1cc2ccccc2oc1=O 11.3%
COc1ccc(NC(=S)c2ccncc2)cc1 -9.9%
Cc1ccc(CNC(=O)c2ccccc2NS(=O)(=O)c2ccc(Cl)nc2)cc1 5.6%
CS(=O)(=O)c1nc(-c2ccc(Br)cc2)cc(-c2ccccc2)c1C#N 40.6%
CN1CCCN(C(=O)c2ccc(Cl)s2)CC1 -15%
O=Cc1c(NCCN2CCCC2)c2ccccc2[nH]c1=O 0.2%
O=C(c1ccc(F)cc1)N1CCN(c2ccc([N+](=O)[O-])c(N3CCOCC3)c2)CC1 -17.8%
CCCCCCn1ccc(=N)cc1 41.6%
CN(C)c1cccc(C(=O)NNC(=S)NC2CCCC2)c1 -23.1%
COCCNC(=O)c1cc2cc3ccc(OC)cc3nc2o1 4.6%
COC(=O)c1c(NC(=O)C2CCC2)sc(C(=O)N(C)C)c1C -8.7%
Cc1nc2ncnn2c(N2CCN(C(=O)c3cccc(F)c3)CC2)c1Cc1ccccc1 -1.9%
Cc1ccc2nc(/C(C#N)=C\c3ccc([N+](=O)[O-])o3)[nH]c2c1 0.5%
CCN(CC)CCNCc1cc(Br)ccc1OCC(=O)NCc1ccccc1 7.4%
c1ccc(Cc2nnc(Sc3ccccc3)c3ccccc23)cc1 40.8%
CCc1ccc(-n2c(SCC(=O)N3CCC(C(=O)O)CC3)nnc2-c2ccncc2)cc1 -31.9%
CCOc1ccc(-c2[nH]ncc2Oc2cccc(OC)c2)c(O)c1 10.8%
Cc1ccc(C(=O)C(C)N2C(=O)NC(C)(c3ccccc3)C2=O)cc1 (centres undefined) -36.5%
COc1ccc(S(=O)(=O)N(C)C)cc1NC(=O)[C@H](Cc1ccccc1)N1C(=O)c2ccccc2C1=O 2%
